According to paper PMC7862700, “An all-to-all approach to the identification of sequence-specific readers for epigenetic DNA modifications on cytosine”:

Columns and labels:
Test in all cases: DAPPL (digital affinity profiling via proximity ligation, sequencing); 10 mM Tris-HCl pH 7.5, 50 mM NaCl, 1 mM DTT, 4% glycerol, room temperature, 30 min; GST-TFs on glutathione beads, 16-mer random dsDNA library, 0.1% formaldehyde crosslink after washing; high values mean tight binding
FEV = target: T1, FEV (Homo sapiens, UniProt Q99581 1-238); conditions: protein: recombinant; tags: N-terminal GST; dsDNA, one strand shown
T1 sequence: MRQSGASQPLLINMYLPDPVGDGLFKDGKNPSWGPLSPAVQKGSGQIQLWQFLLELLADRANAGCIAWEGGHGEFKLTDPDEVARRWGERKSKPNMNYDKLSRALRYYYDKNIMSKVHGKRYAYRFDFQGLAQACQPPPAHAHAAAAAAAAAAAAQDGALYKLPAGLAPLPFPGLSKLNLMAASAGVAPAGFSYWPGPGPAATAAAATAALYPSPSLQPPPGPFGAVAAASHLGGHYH
In short: (§1)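 In yeast, human transcription factors were expressed with a GST fusion, then pulled down on glutathione beads and given DNA barcodes. Pooled with a tag-only sample, they were exposed to 200 nmole of a 16-mer random double-stranded DNA library (Tris/NaCl/DTT/glycerol buffer, room temperature, 30 min), washed, crosslinked with 0.1% formaldehyde, proximity-ligated using BsaI/T4 ligase for 1 h at 37 °C, PCR-amplified and read on an Illumina NextSeq500. Each hexamer's frequency of reads for a factor, divided by the matching frequency for the tag-only sample, gives the binding signal.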

ETV5 = ETV5 (Homo sapiens, UniProt P41161 1-510); conditions: protein: recombinant; tags: N-terminal GST; dsDNA, one strand shown
ETV5, sequence (P41161 whole entry): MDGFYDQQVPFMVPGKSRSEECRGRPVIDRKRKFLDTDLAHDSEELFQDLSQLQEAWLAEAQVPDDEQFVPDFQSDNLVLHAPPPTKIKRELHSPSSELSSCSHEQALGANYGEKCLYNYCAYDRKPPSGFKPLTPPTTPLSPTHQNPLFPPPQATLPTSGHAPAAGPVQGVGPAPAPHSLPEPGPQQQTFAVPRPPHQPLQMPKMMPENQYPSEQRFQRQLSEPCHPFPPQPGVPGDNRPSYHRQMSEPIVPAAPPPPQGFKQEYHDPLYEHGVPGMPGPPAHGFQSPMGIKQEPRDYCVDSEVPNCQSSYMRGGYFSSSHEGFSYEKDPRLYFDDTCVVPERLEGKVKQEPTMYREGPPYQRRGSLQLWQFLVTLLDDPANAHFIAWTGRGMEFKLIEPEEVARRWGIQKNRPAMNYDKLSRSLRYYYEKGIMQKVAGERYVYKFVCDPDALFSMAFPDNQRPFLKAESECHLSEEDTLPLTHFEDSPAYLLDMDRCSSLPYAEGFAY
In short: as §1

HSF1 = HSF1 (Homo sapiens, UniProt Q00613 1-529); conditions: protein: recombinant; tags: N-terminal GST; chain copies: 3; dsDNA, one strand shown
HSF1, sequence (Q00613 whole entry): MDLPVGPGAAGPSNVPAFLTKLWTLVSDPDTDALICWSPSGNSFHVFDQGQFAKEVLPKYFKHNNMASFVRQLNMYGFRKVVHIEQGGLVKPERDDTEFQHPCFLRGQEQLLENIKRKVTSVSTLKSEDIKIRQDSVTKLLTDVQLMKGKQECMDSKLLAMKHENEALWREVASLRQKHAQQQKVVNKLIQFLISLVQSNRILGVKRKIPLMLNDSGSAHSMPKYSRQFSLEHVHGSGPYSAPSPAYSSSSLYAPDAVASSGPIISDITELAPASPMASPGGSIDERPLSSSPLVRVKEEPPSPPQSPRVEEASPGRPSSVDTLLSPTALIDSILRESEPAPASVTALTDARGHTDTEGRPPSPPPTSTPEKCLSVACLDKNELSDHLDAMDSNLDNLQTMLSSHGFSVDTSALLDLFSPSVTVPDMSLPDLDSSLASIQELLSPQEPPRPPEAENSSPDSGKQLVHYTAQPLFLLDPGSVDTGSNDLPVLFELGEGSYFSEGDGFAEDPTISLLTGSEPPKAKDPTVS
In short: as §1

SPIC = target: T2, SPIC (Homo sapiens, UniProt Q8N5J4 1-248); conditions: protein: recombinant; tags: N-terminal GST; dsDNA, one strand shown
T2 sequence: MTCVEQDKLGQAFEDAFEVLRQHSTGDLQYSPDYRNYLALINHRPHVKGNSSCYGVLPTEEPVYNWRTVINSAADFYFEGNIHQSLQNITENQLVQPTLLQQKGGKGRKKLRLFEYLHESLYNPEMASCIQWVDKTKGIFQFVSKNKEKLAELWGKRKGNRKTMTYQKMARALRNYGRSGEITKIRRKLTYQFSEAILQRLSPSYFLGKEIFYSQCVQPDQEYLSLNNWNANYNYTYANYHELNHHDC
In short: as §1

ELF4 = ELF4 (Homo sapiens, UniProt Q99607 1-663); conditions: protein: recombinant; tags: N-terminal GST; dsDNA, one strand shown
ELF4, sequence (Q99607 whole entry): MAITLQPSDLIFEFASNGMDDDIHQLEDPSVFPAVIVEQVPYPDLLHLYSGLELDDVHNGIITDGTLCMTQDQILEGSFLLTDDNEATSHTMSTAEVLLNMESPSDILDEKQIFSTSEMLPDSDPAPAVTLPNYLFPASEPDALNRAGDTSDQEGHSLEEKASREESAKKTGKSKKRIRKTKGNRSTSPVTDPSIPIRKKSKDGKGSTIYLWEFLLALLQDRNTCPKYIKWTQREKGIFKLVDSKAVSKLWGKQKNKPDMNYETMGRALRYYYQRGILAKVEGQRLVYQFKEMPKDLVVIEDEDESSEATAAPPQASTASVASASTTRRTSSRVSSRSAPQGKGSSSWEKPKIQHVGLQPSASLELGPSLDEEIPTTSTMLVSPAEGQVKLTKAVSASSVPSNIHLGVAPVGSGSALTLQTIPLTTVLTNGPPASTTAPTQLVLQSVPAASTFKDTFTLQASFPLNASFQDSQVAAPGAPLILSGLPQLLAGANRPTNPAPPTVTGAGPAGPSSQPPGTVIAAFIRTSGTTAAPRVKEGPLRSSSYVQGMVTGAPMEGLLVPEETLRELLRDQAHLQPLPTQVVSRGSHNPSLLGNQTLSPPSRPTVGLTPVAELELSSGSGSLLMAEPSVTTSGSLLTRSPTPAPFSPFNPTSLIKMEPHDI
In short: as §1

ELK4 = target: T3, ELK4 (Homo sapiens, UniProt P28324-2 1-405); conditions: protein: recombinant; tags: N-terminal GST; dsDNA, one strand shown
T3 sequence: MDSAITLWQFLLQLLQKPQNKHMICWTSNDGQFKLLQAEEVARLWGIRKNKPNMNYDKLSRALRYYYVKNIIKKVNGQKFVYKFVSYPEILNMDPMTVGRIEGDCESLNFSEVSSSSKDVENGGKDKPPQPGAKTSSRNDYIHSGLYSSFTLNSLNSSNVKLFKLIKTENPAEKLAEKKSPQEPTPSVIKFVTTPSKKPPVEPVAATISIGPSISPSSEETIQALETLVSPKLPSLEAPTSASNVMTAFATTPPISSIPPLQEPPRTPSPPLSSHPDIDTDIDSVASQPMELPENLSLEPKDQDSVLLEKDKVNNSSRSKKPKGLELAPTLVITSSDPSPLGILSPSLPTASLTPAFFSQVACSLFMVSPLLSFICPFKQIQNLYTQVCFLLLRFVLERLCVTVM
In short: as §1

ETV2 = target: T4, ETV2 (Homo sapiens, UniProt O00321 1-342); conditions: protein: recombinant; tags: N-terminal GST; dsDNA, one strand shown
T4 sequence: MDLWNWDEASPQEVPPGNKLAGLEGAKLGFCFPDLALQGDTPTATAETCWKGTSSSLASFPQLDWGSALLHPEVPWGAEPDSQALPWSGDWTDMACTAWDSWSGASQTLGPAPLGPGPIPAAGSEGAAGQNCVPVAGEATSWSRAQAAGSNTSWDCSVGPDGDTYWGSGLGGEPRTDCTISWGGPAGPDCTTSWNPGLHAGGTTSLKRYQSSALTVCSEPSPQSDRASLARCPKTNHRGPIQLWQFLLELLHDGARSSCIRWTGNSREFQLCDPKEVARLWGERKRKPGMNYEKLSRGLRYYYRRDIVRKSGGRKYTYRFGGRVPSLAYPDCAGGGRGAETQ
In short: as §1

ELF3 = target: T5, ELF3 (Homo sapiens, UniProt P78545 1-371); conditions: protein: recombinant; tags: N-terminal GST; dsDNA, one strand shown
T5 sequence: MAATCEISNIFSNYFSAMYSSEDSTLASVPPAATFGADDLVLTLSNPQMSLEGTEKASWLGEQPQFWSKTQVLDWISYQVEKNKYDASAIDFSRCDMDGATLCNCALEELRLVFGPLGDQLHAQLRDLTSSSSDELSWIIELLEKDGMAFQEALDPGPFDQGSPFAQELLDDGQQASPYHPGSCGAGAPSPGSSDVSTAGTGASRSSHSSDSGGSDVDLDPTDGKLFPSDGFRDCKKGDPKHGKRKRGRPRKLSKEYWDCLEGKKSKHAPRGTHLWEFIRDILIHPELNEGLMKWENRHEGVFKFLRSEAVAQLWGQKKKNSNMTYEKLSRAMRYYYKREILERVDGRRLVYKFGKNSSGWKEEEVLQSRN
In short: as §1

CRX = CRX (Homo sapiens, UniProt O43186 1-299); conditions: protein: recombinant; tags: N-terminal GST; dsDNA, one strand shown
CRX, sequence (O43186 whole entry): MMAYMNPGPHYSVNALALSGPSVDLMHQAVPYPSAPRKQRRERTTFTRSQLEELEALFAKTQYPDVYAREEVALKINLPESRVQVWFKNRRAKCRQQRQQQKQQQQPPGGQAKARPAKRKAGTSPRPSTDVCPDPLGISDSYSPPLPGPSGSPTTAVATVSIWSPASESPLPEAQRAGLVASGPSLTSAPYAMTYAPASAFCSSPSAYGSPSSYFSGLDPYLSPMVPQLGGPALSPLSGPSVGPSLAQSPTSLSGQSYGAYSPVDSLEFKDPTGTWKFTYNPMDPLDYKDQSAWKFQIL
In short: as §1

ETV1 = ETV1 (Homo sapiens, UniProt P50549 1-477); conditions: protein: recombinant; tags: N-terminal GST; dsDNA, one strand shown
ETV1, sequence (P50549 whole entry): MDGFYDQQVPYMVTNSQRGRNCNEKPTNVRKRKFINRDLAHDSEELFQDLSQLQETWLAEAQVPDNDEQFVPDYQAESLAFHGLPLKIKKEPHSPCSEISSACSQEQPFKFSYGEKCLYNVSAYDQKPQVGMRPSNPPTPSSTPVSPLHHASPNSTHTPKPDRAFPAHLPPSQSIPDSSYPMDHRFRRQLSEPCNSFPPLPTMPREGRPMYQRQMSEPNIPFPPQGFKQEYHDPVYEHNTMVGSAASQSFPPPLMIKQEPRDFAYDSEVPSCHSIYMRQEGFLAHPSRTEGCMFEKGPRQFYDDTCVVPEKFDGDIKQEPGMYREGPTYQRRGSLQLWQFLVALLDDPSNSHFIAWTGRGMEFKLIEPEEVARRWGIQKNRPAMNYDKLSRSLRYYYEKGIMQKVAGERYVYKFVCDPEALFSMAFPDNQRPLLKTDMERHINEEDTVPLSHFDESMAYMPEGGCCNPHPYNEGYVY
In short: as §1

ERF = target: T6, ERF (Homo sapiens, UniProt P50548 1-548); conditions: protein: recombinant; tags: N-terminal GST; dsDNA, one strand shown
T6 sequence: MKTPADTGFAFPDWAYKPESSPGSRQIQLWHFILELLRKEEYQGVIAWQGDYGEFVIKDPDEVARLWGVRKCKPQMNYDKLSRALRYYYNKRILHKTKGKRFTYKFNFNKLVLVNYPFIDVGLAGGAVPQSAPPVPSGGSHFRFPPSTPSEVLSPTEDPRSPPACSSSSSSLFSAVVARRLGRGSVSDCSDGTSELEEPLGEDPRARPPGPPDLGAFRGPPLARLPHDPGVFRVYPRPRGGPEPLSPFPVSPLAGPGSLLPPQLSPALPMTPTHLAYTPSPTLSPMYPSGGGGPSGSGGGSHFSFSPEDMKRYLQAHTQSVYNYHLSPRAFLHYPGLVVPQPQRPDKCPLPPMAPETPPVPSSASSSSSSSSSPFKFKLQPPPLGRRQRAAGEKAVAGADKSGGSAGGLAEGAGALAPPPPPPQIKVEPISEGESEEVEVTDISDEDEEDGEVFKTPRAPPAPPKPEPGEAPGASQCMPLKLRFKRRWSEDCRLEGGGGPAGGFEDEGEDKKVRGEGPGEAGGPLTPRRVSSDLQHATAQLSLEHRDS
In short: as §1

ETV3L = target: T7, ETV3L (Homo sapiens, UniProt Q6ZN32 1-361); conditions: protein: recombinant; tags: N-terminal GST; dsDNA, one strand shown
T7 sequence: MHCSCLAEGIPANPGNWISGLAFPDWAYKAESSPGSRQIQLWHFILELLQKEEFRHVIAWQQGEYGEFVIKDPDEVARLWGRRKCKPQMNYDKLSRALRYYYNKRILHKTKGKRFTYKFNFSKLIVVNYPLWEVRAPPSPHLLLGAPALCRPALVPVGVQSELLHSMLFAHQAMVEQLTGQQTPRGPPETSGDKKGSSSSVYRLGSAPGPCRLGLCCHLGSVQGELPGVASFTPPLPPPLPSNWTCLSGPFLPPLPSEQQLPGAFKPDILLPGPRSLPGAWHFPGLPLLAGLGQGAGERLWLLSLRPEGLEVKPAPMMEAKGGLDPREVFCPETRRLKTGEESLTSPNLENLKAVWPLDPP
In short: as §1

ETS2 = target: T8, ETS2 (Homo sapiens, UniProt P15036 1-469); conditions: protein: recombinant; tags: N-terminal GST; dsDNA, one strand shown
T8 sequence: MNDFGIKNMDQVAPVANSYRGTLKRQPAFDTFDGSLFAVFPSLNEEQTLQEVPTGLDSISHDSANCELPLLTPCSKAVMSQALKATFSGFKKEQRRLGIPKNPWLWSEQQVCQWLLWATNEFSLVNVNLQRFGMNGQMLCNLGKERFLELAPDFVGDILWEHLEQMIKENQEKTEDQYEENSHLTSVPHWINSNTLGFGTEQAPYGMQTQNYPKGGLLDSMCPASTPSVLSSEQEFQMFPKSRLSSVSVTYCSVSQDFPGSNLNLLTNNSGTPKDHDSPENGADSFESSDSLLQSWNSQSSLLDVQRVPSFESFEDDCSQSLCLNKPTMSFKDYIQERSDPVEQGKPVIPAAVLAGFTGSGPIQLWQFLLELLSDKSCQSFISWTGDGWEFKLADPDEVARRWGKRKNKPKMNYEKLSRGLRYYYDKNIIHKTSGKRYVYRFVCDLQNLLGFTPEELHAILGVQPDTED
In short: as §1

SPDEF = target: T9, SPDEF (Homo sapiens, UniProt O95238 1-335); conditions: protein: recombinant; tags: N-terminal GST; dsDNA, one strand shown
T9 sequence: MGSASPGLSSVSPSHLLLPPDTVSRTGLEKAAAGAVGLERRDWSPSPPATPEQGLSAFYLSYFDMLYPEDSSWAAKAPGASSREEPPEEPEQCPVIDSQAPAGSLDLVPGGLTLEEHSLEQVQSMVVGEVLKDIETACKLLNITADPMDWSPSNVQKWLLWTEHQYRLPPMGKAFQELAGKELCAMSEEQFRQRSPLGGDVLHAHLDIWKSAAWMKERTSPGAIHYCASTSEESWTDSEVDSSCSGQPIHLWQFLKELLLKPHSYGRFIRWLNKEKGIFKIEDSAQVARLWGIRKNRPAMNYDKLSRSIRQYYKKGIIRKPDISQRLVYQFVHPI
In short: as §1

ETV7 = target: T10, ETV7 (Homo sapiens, UniProt Q9Y603 1-341); conditions: protein: recombinant; tags: N-terminal GST; dsDNA, one strand shown
T10 sequence: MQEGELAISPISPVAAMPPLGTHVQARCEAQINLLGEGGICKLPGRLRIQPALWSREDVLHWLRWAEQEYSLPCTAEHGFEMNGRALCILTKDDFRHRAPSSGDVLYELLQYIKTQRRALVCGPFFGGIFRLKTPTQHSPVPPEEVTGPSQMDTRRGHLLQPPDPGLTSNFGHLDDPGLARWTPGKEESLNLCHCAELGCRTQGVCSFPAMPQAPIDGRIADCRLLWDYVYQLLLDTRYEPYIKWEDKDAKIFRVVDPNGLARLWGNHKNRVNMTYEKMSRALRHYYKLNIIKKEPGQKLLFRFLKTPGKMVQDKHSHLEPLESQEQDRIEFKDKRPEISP
In short: as §1

ELF5 = target: T11, ELF5 (Homo sapiens, UniProt Q9UKW6-2 1-255); conditions: protein: recombinant; tags: N-terminal GST; dsDNA, one strand shown
T11 sequence: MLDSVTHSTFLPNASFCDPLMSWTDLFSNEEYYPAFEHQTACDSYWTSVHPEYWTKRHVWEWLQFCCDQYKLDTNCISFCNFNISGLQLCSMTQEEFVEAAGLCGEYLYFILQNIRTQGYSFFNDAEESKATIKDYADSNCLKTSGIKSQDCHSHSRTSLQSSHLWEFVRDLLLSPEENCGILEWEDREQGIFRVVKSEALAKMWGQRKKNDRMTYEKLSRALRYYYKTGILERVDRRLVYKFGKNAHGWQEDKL
In short: as §1

ETV3 = target: T12, ETV3 (Homo sapiens, UniProt P41162-2 1-143); conditions: protein: recombinant; tags: N-terminal GST; dsDNA, one strand shown
T12 sequence: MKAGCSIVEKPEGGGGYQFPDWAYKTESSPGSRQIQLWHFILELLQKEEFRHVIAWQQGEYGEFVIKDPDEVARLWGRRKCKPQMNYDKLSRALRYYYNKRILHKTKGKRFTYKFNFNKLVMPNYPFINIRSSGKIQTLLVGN
In short: as §1

ETV6 = ETV6 (Homo sapiens, UniProt P41212 1-452); conditions: protein: recombinant; tags: N-terminal GST; dsDNA, one strand shown
ETV6, sequence (P41212 whole entry): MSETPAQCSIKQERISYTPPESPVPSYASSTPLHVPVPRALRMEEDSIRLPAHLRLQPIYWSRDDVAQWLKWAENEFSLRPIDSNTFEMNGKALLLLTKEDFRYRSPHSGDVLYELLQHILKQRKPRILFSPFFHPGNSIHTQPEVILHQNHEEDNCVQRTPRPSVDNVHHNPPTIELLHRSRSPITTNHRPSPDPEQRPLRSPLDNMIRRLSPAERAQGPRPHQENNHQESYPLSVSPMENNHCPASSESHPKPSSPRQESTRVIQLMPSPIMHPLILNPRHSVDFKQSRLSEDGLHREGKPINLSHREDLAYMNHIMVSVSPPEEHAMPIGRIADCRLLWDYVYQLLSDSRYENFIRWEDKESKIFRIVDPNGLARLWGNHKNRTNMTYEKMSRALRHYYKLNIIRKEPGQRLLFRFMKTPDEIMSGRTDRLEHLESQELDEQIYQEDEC
In short: as §1

ATATGC
binding signal (FEV): 1.11 fold enrichment (6-mer frequency, TF over GST control)
binding signal (ETV5): 1.15 fold enrichment (6-mer frequency, TF over GST control)
binding signal (HSF1): 1.01 fold enrichment (6-mer frequency, TF over GST control)
binding signal (SPIC): 1.4 fold enrichment (6-mer frequency, TF over GST control)
binding signal (ELF4): 1.1 fold enrichment (6-mer frequency, TF over GST control)
binding signal (ELK4): 1.28 fold enrichment (6-mer frequency, TF over GST control)
binding signal (ETV2): 1.06 fold enrichment (6-mer frequency, TF over GST control)
binding signal (ELF3): 1.09 fold enrichment (6-mer frequency, TF over GST control)
binding signal (CRX): 1.01 fold enrichment (6-mer frequency, TF over GST control)
binding signal (ETV1): 1.11 fold enrichment (6-mer frequency, TF over GST control)
binding signal (ERF): 1.15 fold enrichment (6-mer frequency, TF over GST control)
binding signal (ETV3L): 1.11 fold enrichment (6-mer frequency, TF over GST control)
binding signal (ETS2): 1.19 fold enrichment (6-mer frequency, TF over GST control)
binding signal (SPDEF): 1.14 fold enrichment (6-mer frequency, TF over GST control)
binding signal (ETV7): 1.11 fold enrichment (6-mer frequency, TF over GST control)
binding signal (ELF5): 1.12 fold enrichment (6-mer frequency, TF over GST control)
binding signal (ETV3): 1.16 fold enrichment (6-mer frequency, TF over GST control)
binding signal (ETV6): 1.12 fold enrichment (6-mer frequency, TF over GST control)
